Experimental data taken from PubChem BioAssay AID651995 (Sanford-Burnham Center for Chemical Genomics, 2013).
About 480 (19%) of roughly 2,500 compounds were called active.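 The calls were made as follows: active = mean inhibition above about 25% (limit read from the data); inactive = the rest.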 The entries come from a sample that favours actives as a whole.

Test: Wnt3a reporter signal inhibition, confirmation, counter-screen for Gli-SUFU antagonist project, Wnt-LIGHT cells, luminescence, single concentration (AID 651995)
Conditions: Wnt3a-driven luciferase reporter, at 6.25 µM, stronger effect = higher value

Q: With `CCOc1cccc(=NC2CCCCC2)c2c(C)[nH]c(C)c12` as the compound, how does the inhibition read?
A: Its inhibition is 26.5% (active).
